Reference: ChEMBL document CHEMBL3988442, “University of Dundee, Small-Polar-MMV Screening Library” (2021)
Among all 48,000 compounds or so, about 13,000 (27%) showed an effect of 50% or more. This is one part of the list.

system: Wolbachia pipientis; assay: Anti-Wolbachia Cell-Based Screen; assay type: functional; parameters: scale not given: in the data most compounds retested in dose-response had high values; details: 5 µM

Row | SMILES | Percent Effect
1 | CN1C[C@@H]2CN(C(=O)NCc3ccccc3)CCC[C@]2(C(=O)O)C1.O=C(O)C(F)(F)F | 10.95%
2 | CCc1nc(CNc2ccc(C(=O)NCc3ccco3)cc2C)no1 | -7.097%
3 | Cc1csc(N(C)C(=O)C2CC(=O)N(c3ccccc3F)C2)n1 (stereo not given) | 1.281%
4 | COCC1CN(C(=O)c2cccc(C)n2)Cc2ncnn2C1 (stereo not given) | -6.948%
5 | CCNC(=O)[C@@H]1C[C@@H](NC(=O)c2ccc(C)s2)CN1Cc1ccccn1 | 112.7%
6 | O=C(Nc1ccccc1)N1C(CO)[C@]2(O)CC[C@H]1CC2 (stereo not given in full) | 93.37%
7 | O=C(O)c1ccnc(-c2ccnc(COc3cccc(F)c3)n2)c1 | -102.4%
8 | CN(Cc1ccco1)Cc1ccccc1CNC(=O)c1cc[nH]n1 | -6.684%
9 | O=C(CN1CCc2cncnc2C1)NC1CCCCNC1=O (stereo not given) | -3.554%
10 | COc1ccc(Cc2ncc3c(n2)CN(C(=O)C(C)(C)C)C3)cc1 | -16.53%
11 | CC(C)c1nc(CN2CCCC2Cn2cccn2)no1 (stereo not given) | 118.9%
12 | Cc1ccc([C@@H]2CN(S(=O)(=O)Cc3ccccc3)C[C@H]2N(C)C)cc1 | 2.624%
13 | COC(C)(C)CC(C)NCc1nncn1C1CCCCC1 (stereo not given) | -17.97%
14 | Cc1nccc(-c2ccccc2)c1C(=O)N1CCC2(CC(=O)NC2=O)C1 (stereo not given) | -6.27%
15 | O=C(c1cccc(O)n1)N1CCC(O)(CN2CCC(F)(F)CC2)C1 (stereo not given) | 119.2%
16 | O=C(CN1CCCc2cc(F)cc(F)c21)Nc1ccc(Br)cn1 | -2.039%
17 | Cc1nnc(NC(=O)NC(C)C(=O)NC2CCCC2)s1 (stereo not given) | -0.7919%
18 | O=C(c1ccoc1)N1CCC2(C1)CN(c1nccs1)C2 | -3.02%
19 | Cc1ccccc1C1(CNC(=O)NC(C)c2nncn2C)CC1 (stereo not given) | 118.5%
20 | COCCC(=O)N1CCn2cc(CN3CCN(C)CC3)nc2C1.O=C(O)C(F)(F)F.O=C(O)C(F)(F)F | -0.4638%
21 | CN(C)CCN1CCCC12CCCN(Cc1ccoc1)C2.O=C(O)C(F)(F)F.O=C(O)C(F)(F)F.O=C(O)C(F)(F)F (stereo not given) | 19.5%
22 | COc1ccc(N2CCN(C(=O)OC(C)(C)C)C(C(=O)O)C2)cc1 (stereo not given) | 126.2%

Row | SMILES | Percent Effect
23 | Cl.OC1(Cn2ccc3ncccc32)CCN(Cc2ccccc2F)CC1 | 103.8%
24 | COCCN1CCC2(C1)c1ccccc1S(=O)(=O)N2Cc1ccccc1.O=C(O)C(F)(F)F (stereo not given) | 6.934%
25 | NC(=O)CN(CC(N)=O)Cc1cccc(Oc2ccccc2)c1 | -1.216%
26 | CCOCC(=O)NCCc1nc(C2CC2)cc(C(F)(F)F)n1 | 130.2%
27 | CCn1ccnc1CNCC1CCN(CC(O)c2ccccc2)CC1 (stereo not given) | -5.873%
28 | CN(C)c1nc(CNC(=O)Nc2cccc([S+](C)[O-])c2)cs1 (stereo not given) | 95.39%
29 | Cc1cc2[nH]c(CN3CCOC(c4ccc(Cl)cc4)C3)cc(=O)n2n1 (stereo not given) | -2.359%
30 | CCn1ccnc1CNCC1CCCN1c1cccnn1 (stereo not given) | -7.119%
31 | COc1ccnc(N(C)Cc2ccccc2O)n1 | -0.8473%
32 | CC(=O)Nc1nc(-c2ccc(C)c(C)c2)c[nH]1 | -24.79%
33 | C[C@@H]1CN(Cc2nnc(-c3cccnc3)o2)CC[C@]1(C)O | -2.885%
34 | COC1COC2(CCN(C(=O)c3cocn3)CC2)C1 (stereo not given) | -7.314%
35 | Cl.NC(=O)COc1ccc(CNCc2ccc(F)cc2F)cc1 | -6.385%
36 | O=C(O)C(F)(F)F.O=C(O)C(F)(F)F.c1cnc(N2CCOCC3(CCCN(CC4CCOCC4)C3)C2)nc1 (stereo not given) | -3.791%
37 | CCCn1cnnc1CNC(=O)C1COc2cc(OC)ccc2C1 (stereo not given) | -15.52%
38 | Cc1cc(N2CC[C@H](O)C2)n2nc(C)c(C)c2n1 | -7.079%
39 | CCn1ccnc1CN1CCCN(C(=O)C2(C#N)CCCCC2)CC1 | -5.352%
40 | O=C(NC1CCCCC1)N1CCn2c(nnc2C2CCCN2)C1 (stereo not given) | 120.9%
41 | Fc1cccc(-c2nc(CN3CCOC(Cn4cccn4)C3)co2)c1 (stereo not given) | 1.83%
42 | COCCN1CCC2(CCN(CC3CC3)CC2)C1=O.O=C(O)C(F)(F)F | -9.065%
43 | Cc1ccccc1-c1cncc(C2CCN(C3CCOCC3)CC2)n1 | 110.9%
44 | CN(C)c1ncccc1C(=O)N1CCN(C2=NCC(C)(C)S2)CC1 | -14.23%

Row | SMILES | Percent Effect
45 | Cn1c(C2CCCN2C(=O)CN2CCCC2=O)nc2ccccc21 (stereo not given) | 0.4362%
46 | CC1=Nc2c(c(=O)[nH]n2C(C)C)C(c2cccs2)S1 (stereo not given) | -8.42%
47 | CCOC(=O)CCC(=O)N1CC(c2nc(Cc3ccccc3)no2)C1 | -13.25%
48 | Cc1ocnc1C(=O)N(C)[C@@H]1CCC[C@@H](N2CCCC2)[C@@H]1O | 115.9%
49 | O=C(CCc1ccccc1)N1CCn2cc(Cn3cncn3)nc2C1 | -11.69%
50 | COc1c(CNC2CCOc3c(Cl)cccc32)c(C)nn1C.Cl (stereo not given) | -20.37%
51 | Cc1cc(C)cc(CNCCS(=O)(=O)N2CCOCC2)c1 | -11.28%
52 | COCC(=O)N1C[C@@H](O)[C@H](N2CCN(c3ccccc3)CC2)C1 | 143.5%
53 | Cc1occc1C(=O)N1CCc2ncnc(-c3cnn(C)c3)c2CC1 | 2.959%
54 | Cc1cccc2sc(NC(=O)CN3CCCC4(CC3)CNC(=O)O4)nc12 (stereo not given) | -7.394%
55 | N#Cc1ccsc1NC(=O)CCN1CCn2c(nnc2C2CC2)C1 | 113.3%
56 | CN(C)[C@@H]1CCN(c2ncccn2)[C@H]1Cc1cccnc1.O=C(O)C(F)(F)F.O=C(O)C(F)(F)F | 5.907%
57 | COc1cc(C(=O)N2CC(Oc3ccccc3Cl)C2)ccn1 | -4.351%
58 | CC[C@H](C)Nc1ncc(-c2ccn(C3CCN(C(C)=O)CC3)n2)cn1 | 95.97%
59 | Cc1ccc(-c2nc3c([nH]2)CCNC3C(=O)O)c2cccnc12 (stereo not given) | -6.719%
60 | C=C(C)CN1CCC(NC(=O)NCCc2ccccc2OC)CC1 | 1.808%
61 | CNC(=O)CS(=O)(=O)Cc1cc(Cl)c2c(c1)OCCCO2 | 7.566%
62 | CCOCC1CN(S(=O)(=O)C2CC2)Cc2ncn(CC3CC3)c21 (stereo not given) | 93.99%
63 | CC(C)Cn1cncc1CNC(=O)c1cccc(Cn2cccn2)c1 | 0.1096%
64 | CCN(Cc1cnc(NCc2ccccc2)nc1)C1CCS(=O)(=O)C1 (stereo not given) | -2.242%
65 | NC(=O)c1cccc(OCCC(=O)NC2CCc3c(F)cccc32)c1 (stereo not given) | 3.003%
